Results: PubChem BioAssay AID1650 (Southern Research Specialized Biocontainment Screening …, 2009)
Entries with a potency or affinity are not part of this list. Activity calls are given as the source filed them. How the calls were made is not given here.

assay: mammalian cell viability reduction – secondary assay, cytotoxicity control for West Nile virus antiviral project, dose response (AID 1650); settings: Mammalian host cell viability, cytotoxicity counter-screen; series mostly up to 10 µM

| SMILES | outcome |
| --- | --- |
| Cc1ccc(/C=C2/Sc3ccc(C(=O)N4CCN(C)CC4)cc3NC2=O)cc1 | inactive |
| CN(C)CCNS(=O)(=O)c1ccc(N2CCN(c3ccc(F)cc3)CC2)c([N+](=O)[O-])c1 | inactive |
| CC/C(=C(\c1ccc(O)cc1)c1ccc(OCCN(C)C)cc1)c1ccccc1 | inactive |
| Cc1cc(C)c(CSc2ncc(-c3ccc([N+](=O)[O-])cc3)[nH]2)c(C)c1 | inactive |
| O=C(Nc1ccc(F)c(Cl)c1)Nc1ccc(Cl)cn1 | inactive |
| O=C(Nc1cccnc1Cl)c1cc(-c2ccc(Cl)cc2)on1 | inactive |
| COc1ccc(N2C(=O)C(C)(C)C2c2c(O)ccc3ccccc23)cc1 (stereo not given) | inactive |
| COc1ccc(C2c3ccc4ccccc4c3Oc3ncn(CCO)c(=N)c32)cc1OC (stereo not given) | inactive |
| O=C(CN1CCCC1)Nc1ccc(-c2nc3cc(NC(=O)CN4CCCC4)ccc3o2)cc1 | inactive |
| COc1ccc(/C=C2\SC(=S)N(CCC(=O)NCCc3ccc(O)cc3)C2=O)cc1 | inactive |
| N=C1C(c2nc(-c3ccc(Cl)cc3)cs2)=C(O)CN1CCCN1CCOCC1 | inactive |
| FC(F)(F)c1nnc(-c2ccccc2)nc1Sc1ccc(Cl)cc1 | inactive |
| Cc1cc(C)cc(OC(=O)CS(=O)c2ccc(C(F)(F)F)cc2[N+](=O)[O-])c1 (stereo not given) | inactive |
| CCOc1ccc2nc(N3CCCC(C(=O)NCCCN4CCCCC4)C3)sc2c1 (stereo not given) | inactive |
| CCCc1nc([N+](=O)[O-])c(S(=O)(=O)c2ccccc2)n1CC(C)C | inactive |
| O=C(CSCc1ccc(Cl)cc1)Nc1ccc2c(c1)OCCO2 | inactive |
| CCC(C)c1ccccc1NC(=O)COC(=O)c1ccc2[nH]c3c(c2c1)CCCC3 (stereo not given) | inactive |
| Cc1ccc(COc2cccc(/C=N/NC(=O)c3nnn(-c4nonc4N)c3C)c2)cc1 | inactive |
| CCCCn1c(=N)n(CC(O)COc2ccc(C)cc2)c2ccccc21 (stereo not given) | inactive |
| CN1CCN(CC(=O)Nc2c(C(=O)c3ccccc3)oc3ccccc23)CC1 | inactive |

| SMILES | outcome |
| --- | --- |
| Cc1ccc(C)c(N2CCN(CCCNC(=O)Cn3cccc3C(=O)c3ccccc3)CC2)c1 | inactive |
| COc1ccc(-n2cc(CNCCCn3ccnc3)c(-c3cccc(F)c3)n2)cc1 | inactive |
| Cn1c(CCN2CCCCC2)nc2cc(NC(=O)COc3ccc([N+](=O)[O-])cc3)ccc21 | inactive |
| Cc1nn(Cc2ccc(Cl)cc2)c(C)c1NC(=O)CSc1nc2c(c(C(F)(F)F)n1)CCc1ccccc1-2 | inactive |
| CCn1ncc(CN2CCC(C(=O)Nc3cccc(-c4cccc(F)c4)c3)CC2)c1C | inactive |
| O=C(CSc1nc2ccccc2c(=O)n1-c1ccc(F)cc1F)Nc1ccc2c(c1)CCC2 | inactive |
| COc1ccc(C2Nc3ccc4ccccc4c3-c3c2c(=O)oc2ccccc32)cc1 (stereo not given) | inactive |
| Cc1cccc(/C=C2/Sc3ccc(C(=O)NCCCN4CCOCC4)cc3NC2=O)c1 | inactive |
| COc1ccc(C(=O)CSc2nnc(-c3ccc(S(=O)(=O)N4CCOCC4)cc3)o2)cc1 | inactive |
| CN(C)CCCN(C(=O)c1ccc2c(c1)CCCC2)c1nc2ccc(F)cc2s1 | inactive |
| COc1ccc(-c2cc(-c3ccc(OC)cc3)nc(-c3ccc4c(c3)NC(=O)CO4)c2)cc1 | inactive |
| CN1CCN(C(=O)CCN2C(=O)/C(=C\c3ccc(Cl)cc3Cl)SC2=S)CC1 | inactive |
| CCCCCCc1c(C)nc(-n2[nH]c(C)c(CCO)c2=O)[nH]c1=O | inactive |
| CCOC(=O)c1c(CC(C)C)csc1/N=C/C1=C(O)CCCC1=O | inactive |
| Cc1ccc(-n2ncc(C(=O)Nc3ccc(Cl)cc3)c2C2CCNCC2)cc1C | inactive |
| CCCCCCOC(=O)C(C#N)c1nc2ccccc2nc1N1CCN(C)CC1 (stereo not given) | inactive |
| O=C(Nc1ccc(F)cc1F)c1cc2ccccc2oc1=O | inactive |
| Cc1cccn2c(=O)c3cc(C(=O)NCCN4CCOCC4)c(=N)n(Cc4ccc(F)cc4)c3nc12 | inactive |
| Cc1ccc(S(=O)(=O)N(C)C)cc1NC(=O)c1cncc(Br)c1 | inactive |
| CCN1CCN(CCCNC(=O)c2ccc3c(Cl)c4c(nc3c2)CCCC4)CC1 | inactive |
